PubChem BioAssay AID1159580 (chemical genetic matrix, 2015)
Values joined by “and” are separate entries in the source; they are usually repeats but may differ in a detail not shown here. Identical values can stand only once. About 2,000 (36%) of roughly 5,500 compounds were called active. Another 18% or so got no clear call; they are omitted. No stated cut-off is given here; in the data, active means normalized growth mostly below about 0.91 (no sharp cut-off); inconclusive means no clear call, values can overlap the other calls; inactive means mostly above about 0.92. The list shows a part of the results.

Assay: chemical genetic growth profiling, strain panel (AID 1159580);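 further: tested at 20 µM; growth read once vehicle control cultures reached saturation at 30 °C; 1 = growth at the plate median or of vehicle wells; lower values mean less growth of the strain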
Conditions: S. cerevisiae deletion strains, growth OD
[1] = locus YHR030C, strain SLT2, hits give low values
[2] = locus YHR079C, strain IRE1, hits give low values
[3] = locus YJL095W, strain BCK1, hits give low values
[4] = locus YJR066W, strain TOR1, hits give low values
[5] = locus YLR113W, strain HOG1, hits give low values
[6] = locus YNL183C, strain NPR1, hits give low values
[7] = locus YOR231W, strain MKK1, hits give low values
[8] = locus YPL256C, strain CLN2, hits give low values
[9] = locus YAL013W, strain DEP1, hits give low values
[10] = locus YDR150W, strain NUM1, hits give low values
[11] = locus YMR307W, strain GAS1, hits give low values
[12] = locus YNL153C, strain GIM3, hits give low values
[13] = locus YNL322C, strain KRE1, hits give low values
[14] = locus YBR229C, strain ROT2, hits give low values
[15] = locus YDL101C, strain DUN1, hits give low values
[16] = locus YEL061C, strain CIN8, hits give low values
[17] = locus YJR043C, strain POL32, hits give low values
[18] = locus YLR039C, strain RIC1, hits give low values
[19] = locus YLR262C, strain YPT6, hits give low values
[20] = locus YPL055C, strain LGE1, hits give low values
[21] = locus YPL241C, strain CIN2, hits give low values

Measured: normalized growth

CC(=O)[C@@]12O[C@](C)(c3ccccc3)O[C@@H]1CC1C3CCC4=CC(=O)CC[C@]4(C)C3CC[C@@]12C (stereo partly specified)
inactive: [1] 1.06 | [2] 1.03 | [3] 0.901 | [4] 1.01 | [5] 0.897 | [6] 0.987 | [7] 1 | [8] 1.02

C[C@]12CCC(=O)C=C1CC[C@@H]1[C@@H]2[C@@H](O)C[C@@]2(C)[C@H]1CC[C@]2(O)C(=O)CO
inactive: [9] 1 | locus YAL040C, strain CLN3, hits give low values 0.989 | locus YCL061C, strain MRC1 (second series), hits give low values 1 | [10] 0.993 | locus YDR363W, strain ESC2, hits give low values 1.02 | locus YER002W, strain NOP16, hits give low values 0.986 | [11] 1.01 | [12] 1.01 | locus YNL175C, strain NOP13, hits give low values 0.99 | locus YNL224C, strain SQS1, hits give low values 0.995 | [13] 1 | locus YOR083W, strain WHI5 (second series), hits give low values 1.01

CC(=O)OCC(=O)[C@@]1(O)CCC2C3CCC4=CC(=O)CC[C@]4(C)C3[C@@H](O)C[C@@]21C (stereo partly specified)
inactive: [9] 1.01 | locus YAL021C, strain ccr4, hits give low values 1.03 | locus YAL026C, strain drs2, hits give low values 1.02 | locus YAL030W, strain snc1, hits give low values 1.04 | locus YBL061C, strain skt5, hits give low values 1.03 | locus YBR009C, strain hhf1, hits give low values 0.99 | locus YBR021W, strain FUR4, hits give low values 0.999 | locus YBR023C, strain chs3, hits give low values 1.02 | locus YBR171W, strain sec66, hits give low values 1.04 | [14] 1 | locus YBR231C, strain swc5, hits give low values 0.999 | locus YBR279W, strain paf1, hits give low values 1.01 | locus YCL011C, strain gbp2, hits give low values 1.01 | locus YCL016C, strain dcc1, hits give low values 1.04 | locus YCL029C, strain bik1, hits give low values 1 | locus YCL069W, strain vba3, hits give low values 1 | locus YCR088W, strain abp1, hits give low values 1.02 | locus YDL005C, strain med2, hits give low values 1.01 | locus YDL035C, strain GPR1, hits give low values 1.01 | locus YDL040C, strain nat1, hits give low values 1.01 | locus YDL074C, strain BRE1, hits give low values 1.01 | [15] 1.01 | locus YDL134C, strain PPH21, hits give low values 1.01 | locus YDL185W, strain tfp1, hits give low values 1.01 | locus YDL192W, strain arf1, hits give low values 1 | locus YDR001C, strain nth1, hits give low values 1.01 | locus YDR069C, strain doa4, hits give low values 1.04 | locus YDR101C, strain arx1, hits give low values 0.994 | locus YDR137W, strain rgp1, hits give low values 1.05 | [10] 1.01 | locus YDR159W, strain sac3, hits give low values 0.997 | locus YDR162C, strain NBP2, hits give low values 1.01 | locus YDR195W, strain ref2 1.02 | locus YDR297W, strain sur2, hits give low values 0.997 | locus YDR318W, strain mcm21, hits give low values 0.998 | locus YDR334W, strain swr1, hits give low values 1.01 | locus YDR335W, strain msn5, hits give low values 1.02 | locus YDR388W, hits give low values 1 | locus YDR392W, strain spt3, hits give low values 1.04 | locus YDR502C, strain sam2, hits give low values 0.996 | locus YEL003W, strain gim4, hits give low values 1.01 | locus YEL037C, strain rad23, hits give low values 1.02 | locus YEL061C, strain CIN8 (second series), hits give low values 1.01 | [16] 1.01 | locus YER015W, strain faa2, hits give low values 1.01 | locus YER016W, strain bim1, hits give low values 1.05 | locus YER110C, hits give low values 0.998 | locus YER111C, strain swi4, hits give low values 1.01 | locus YER155C, strain BEM2 (second series), hits give low values 1.02 | locus YER155C, strain BEM2, hits give low values 1.01 | locus YER167W, strain BCK2, hits give low values 1.01 | locus YFR010W, strain ubp6, hits give low values 0.984 | locus YGL078C, strain dbp3, hits give low values 0.99 | locus YGL086W, strain mad1, hits give low values 1.01 | locus YGL167C, strain pmr1, hits give low values 1.02 | locus YGL173C, strain kem1, hits give low values 1.02 | locus YGL227W, strain vid30, hits give low values 1.01 | locus YGL240W, strain doc1, hits give low values 1 | locus YGL248W, strain PDE1, hits give low values 1 | locus YGL253W, strain hxk2, hits give low values 1.02 | locus YGR135W, strain pre9, hits give low values 0.986 | locus YGR252W, strain gcn5, hits give low values 0.947 | locus YHR013C, strain ard1, hits give low values 1.04 | locus YHR027C, strain rpn1, hits give low values 1.03 | [1] 1.01 and 0.978 | locus YHR079C, strain IRE1 (second series), hits give low values 1 | [2] 0.976 | locus YHR094C, strain hxt1, hits give low values 0.995 | locus YHR129C, strain ARP1, hits give low values 1.01 | locus YHR142W, strain chs7, hits give low values 1.03 | locus YHR200W, strain rpn10, hits give low values 1 | locus YIL066C, strain RNR3, hits give low values 1.01 | locus YIL073C, strain SPO22, hits give low values 1.04 | locus YIL125W, strain kgd1, hits give low values 0.996 | locus YIR030C, strain dcg1, hits give low values 1 | locus YJL092W, strain hpr5, hits give low values 1.02 | locus YJL095W, strain BCK1 (second series), hits give low values 1.03 | [3] 1.01 and 0.971 | locus YJL115W, strain asf1, hits give low values 1.01 | locus YJL129C, strain trk1, hits give low values 1.04 | locus YJL134W, strain LCB3, hits give low values 1.01 | locus YJL154C, strain vps35, hits give low values 1.01 | locus YJL164C, strain tpk1, hits give low values 1.01 | locus YJL166W, strain qcr8, hits give low values 1.01 | locus YJL168C, strain set2, hits give low values 0.993 | locus YJL187C, strain SWE1 (second series), hits give low values 1 | locus YJL187C, strain SWE1, hits give low values 1.01 | [17] 1.02 | [4] 0.931 | locus YKL009W, strain mrt4, hits give low values 1.01 | locus YKL068W, hits give low values 0.997 | locus YKL085W, strain MDH1 (second series), hits give low values 1 | locus YKL085W, strain MDH1, hits give low values 1 | locus YKL160W, strain elf1, hits give low values 1.04 | locus YKR001C, strain vps1, hits give low values 0.997 | locus YKR026C, strain gcn3, hits give low values 1 | locus YKR091W, strain srl3, hits give low values 1.01 | locus YLL001W, strain dnm1, hits give low values 1.01 | locus YLL026W, hits give low values 1.01 | locus YLL041C, strain sdh2, hits give low values 1.03 | locus YLR027C, strain aat2, hits give low values 1.02 | [18] 1.02 | locus YLR058C, strain SHM2, hits give low values 0.996 | locus YLR102C, strain apc9, hits give low values 0.995 | [5] 0.992 | locus YLR221C, strain rsa3, hits give low values 0.985 | locus YLR258W, strain gsy2, hits give low values 1.03 | locus YLR262C, strain YPT6 (second series), hits give low values 1 | [19] 1.04 | locus YLR268W, strain sec22, hits give low values 0.998 | locus YLR320W, strain mms22, hits give low values 1 | locus YLR330W, strain CHS5, hits give low values 1.01 | locus YLR342W, strain FKS1 (second series), hits give low values 0.998 | locus YLR342W, strain FKS1, hits give low values 1.02 | locus YLR357W, strain rsc2, hits give low values 1.03 | locus YLR370C, strain arc18, hits give low values 1.02 | locus YLR371W, strain rom2, hits give low values 0.994 | locus YLR384C, strain iki3, hits give low values 1.02 | locus YLR418C, strain cdc73, hits give low values 0.994 | locus YML016C, strain PPZ1, hits give low values 1 | locus YML032C, strain rad52, hits give low values 1 | locus YML120C, strain ndi1, hits give low values 1 | locus YML124C, strain tub3, hits give low values 0.998 | locus YMR058W, strain fet3, hits give low values 1.03 | locus YMR078C, strain ctf18, hits give low values 1 | locus YMR125W, strain sto1, hits give low values 1.03 | locus YMR129W, hits give low values 1.02 | locus YMR205C, strain PFK2, hits give low values 1.03 | locus YMR223W, strain ubp8, hits give low values 0.98 | locus YMR231W, strain pep5, hits give low values 1.02 | [11] 0.984 | locus YNL067W, strain RPL9B, hits give low values 1.01 | locus YNL071W, strain lat1, hits give low values 1 | [6] 0.954 | locus YNL209W, strain ssb2, hits give low values 1.02 | locus YNL233W, strain BNI4, hits give low values 1 | locus YNL248C, strain rpa49, hits give low values 1.03 | locus YNL250W, strain rad50, hits give low values 0.982 | locus YNL271C, strain bni1, hits give low values 0.993 | locus YNL298W, strain CLA4, hits give low values 0.995 | locus YNL307C, strain MCK1, hits give low values 1 | locus YNL322C, strain KRE1 (second series), hits give low values 1.04 | locus YNR049C, strain mso1, hits give low values 1.02 | locus YNR052C, strain pop2, hits give low values 0.996 | locus YOL012C, strain htz1 0.732 | locus YOL147C, strain pex11, hits give low values 0.992 | locus YOR001W, strain rrp6, hits give low values 0.986 | locus YOR061W, strain CKA2, hits give low values 1.01 | locus YOR069W, strain VPS5, hits give low values 1.01 | locus YOR070C, strain gyp1, hits give low values 1.03 | locus YOR080W, strain dia2, hits give low values 1.02 | locus YOR083W, strain WHI5, hits give low values 1.05 | locus YOR106W, strain vam3, hits give low values 1.05 | locus YOR136W, strain idh2, hits give low values 0.994 | locus YOR144C, strain elg1, hits give low values 0.997 | locus YOR184W, strain ser1, hits give low values 1 | [7] 0.992 | locus YOR265W, strain rbl2, hits give low values 1 | locus YOR270C, strain vph1, hits give low values 1.03 | locus YOR290C, strain snf2, hits give low values 1.06 | locus YOR316C, strain cot1, hits give low values 0.995 | locus YPL051W, strain arl3, hits give low values 1 | [20] 1 | locus YPL078C, strain atp4, hits give low values 1.04 | locus YPL106C, strain sse1, hits give low values 1.04 | locus YPL240C, strain hsp82, hits give low values 1.01 | [21] 1.01 | [8] 0.968 | locus YPR119W, strain clb2, hits give low values 0.999 | locus YPR141C, strain kar3, hits give low values 1.01 | locus YPR163C, strain tif3, hits give low values 1 | locus YPR167C, strain met16, hits give low values 1 | strain wtn01, hits give low values 0.997

Cc1ccc(N=Cc2cccs2)cc1Cl
inactive: [9] 1.01 | [14] 0.998 | locus YCL061C, strain MRC1, hits give low values 1.03 | [15] 1 | [10] 0.982 | [16] 1 | locus YGR078C, strain PAC10, hits give low values 1 | [1] 1.04 | locus YHR087W, strain rtc3, hits give low values 0.999 | [17] 1.02 | locus YJR075W, strain HOC1, hits give low values 1.01 | locus YKL190W, strain CNB1, hits give low values 0.998 | [18] 0.991 | locus YLR058C, strain SHM2 (second series), hits give low values 1.01 | locus YLR085C, strain ARP6, hits give low values 1.05 | [19] 1 | locus YML094W, strain GIM5, hits give low values 1 | locus YMR219W, strain ESC1, hits give low values 0.998 | locus YMR263W, strain SAP30, hits give low values 1 | locus YNL128W, strain TEP1, hits give low values 1 | [12] 1 | locus YNL298W, strain CLA4 (second series), hits give low values 1.04 | [13] 1.01 | locus YNR030W, strain Alg12, hits give low values 1.02 | locus YOL006C, strain TOP1, hits give low values 1.06 | [20] 1 | [21] 1.05 | locus YPR135W, strain CTF4, hits give low values 1.01
